# Screens (PubChem)
# G9a inh-1 – qHTS Assay for Inhibitors of Histone Lysine Methyltransferase G9a | Histone-lysine N-methyltransferase EHMT2 (Homo sapiens), Q96KQ7 | G9a H3K9 monomethylation, AlphaScreen, 2 h | Potency, µM (series often up to 102 µM), hits mostly inhibitors | actives 8.8% (n = 350,000) | AID 504332, 2011; further: nearly all actives have a fitted effect of over 75% in size
# Target sequence (Q96KQ7 913-1193 limits assumed): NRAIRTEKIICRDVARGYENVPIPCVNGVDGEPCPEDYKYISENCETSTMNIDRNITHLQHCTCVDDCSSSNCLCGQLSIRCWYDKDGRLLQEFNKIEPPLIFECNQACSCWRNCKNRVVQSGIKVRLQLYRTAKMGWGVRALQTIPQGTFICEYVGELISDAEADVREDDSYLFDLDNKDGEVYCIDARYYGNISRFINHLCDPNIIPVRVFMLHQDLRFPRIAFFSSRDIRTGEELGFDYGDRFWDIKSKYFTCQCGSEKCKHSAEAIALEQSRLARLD
#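 Chemiluminescent proximity detection of H3K9 monomethylation, read after 10 min bead incubation in the dark. Reaction: 20 nM G9a, 500 nM biotin-H3K9 peptide, 20 uM SAM cofactor, 2 h, room temperature, following 15 min enzyme-compound preincubation.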
# CtBP-E1A blk – qHTS Assay for Inhibitors of the CtBP/E1A Interaction; CtBP / adenovirus E1A interaction (AlphaScreen); AlphaScreen GST-E1A/His-CtBP binding, 1536-well; active compounds read low; activity change, % (no concentration beside the values); actives 0.49% (n = 340,000); in the data active means activity change below about -65%; inconclusive means mostly about -30% to -63%
#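 Homogeneous bead-based format: GST-tagged E1A captured on glutathione donor beads, His-tagged CtBP on nickel acceptor beads; compounds precede bead addition by 2 h at 37 °C.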
# Six1-Eya2 inh – qHTS Assay for Inhibitors of the Six1/Eya2 Interaction; Homeobox protein SIX1 (Homo sapiens) + Protein phosphatase EYA2 (Homo sapiens), …; AlphaScreen GST-Six1/His-Eya2 binding, biochemical; active compounds read low; activity change, % (test concentration not listed); actives 0.56% (n = 360,000); in the data active means activity change below about -65%; inconclusive means mostly about -30% to -63%
#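 AlphaScreen luminescence read after one hour at 37 °C in darkness. Pin-transferred compounds met GST-Six1 and His-Eya2 protein (5X stock 250 nM/500 nM) plus glutathione donor and Ni-chelate acceptor beads (5X, 50 ug/mL).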
# JMJD2A Tudor – qHTS Assay for Inhibitors of JMJD2A-Tudor Domain. Lysine-specific demethylase 4A (Homo sapiens), O75164. AlphaScreen JMJD2A-Tudor / H3K4me3 peptide binding. Potency, µM (highest dose often 114 µM), most hits filed as inhibitors. actives 4.4% (n = 390,000). AID 504339, 2011; further: nearly all actives have a fitted effect of over 50% in size
# BAZ2B inh – qHTS Assay for Inhibitors of BAZ2B; actives 4.4% (n = 360,000); AlphaScreen BAZ2B-H3K14Ac peptide displacement; Potency, µM (top dose mostly 114 µM), hits mostly inhibitors; further: nearly all actives have a fitted effect of over 60% in size
#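 Protein-peptide AlphaScreen: BAZ2B 50 nM, b-H3K14Ac 50 nM, 1x PBS pH 7.4 + 0.01% Tween-20. Preincubation 30 min RT; cpd 30 min RT (top 110 uM); beads 20 min RT, light-protected.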
# HP1b binding inh – HTS for Inhibitors of HP1-beta Chromodomain Interactions with Methylated Histone Tails | Chromobox protein homolog 1 (Homo sapiens), P83916 | AlphaScreen HP1-beta / biotin-H3K9me3 peptide binding | Potency, µM (doses to about 114 µM), actives largely listed as inhibitors | actives 0.56% (n = 390,000) | AID 540317, 2011; further: nearly all actives have a fitted effect of over 70% in size
# Target sequence (P83916 whole entry, looked up): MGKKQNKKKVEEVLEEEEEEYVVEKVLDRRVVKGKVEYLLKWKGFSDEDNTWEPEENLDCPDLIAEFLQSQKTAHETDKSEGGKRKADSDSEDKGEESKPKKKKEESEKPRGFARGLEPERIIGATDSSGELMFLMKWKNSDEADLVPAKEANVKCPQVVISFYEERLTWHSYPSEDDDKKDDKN
#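 Compound inhibition of the preformed complex between 50 nM HP1-beta and 50 nM biotinylated H3K9me3 peptide was read by AlphaScreen. Buffer was PBS pH 7.4 with 0.01% Tween-20. Incubations ran 30 min at room temperature, with 10 ug/mL donor/acceptor beads.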
# G9a inh-2 – qHTS Assay for Inhibitors of Histone Lysine Methyltransferase G9a: Hit Confirmation; shares compounds with JMJD2A Tudor; G9a H3K9 monomethylation, AlphaScreen, 2 h; Potency, µM, actives largely listed as inhibitors; actives 89% (n = 370); AID 588344, 2011; further: nearly all actives have a fitted effect of over 65% in size
# RGS4 confirm – qHTS for Inhibitors of Regulator of G Protein Signaling(RGS) 4: Hit Validation; shares compounds with JMJD2A Tudor; RGS4 GAP activity, Transcreener GDP fluorescence polarization; Potency, µM, most hits filed as inhibitors; actives 80% (n = 25)
# Target sequence (P49798 whole entry, looked up): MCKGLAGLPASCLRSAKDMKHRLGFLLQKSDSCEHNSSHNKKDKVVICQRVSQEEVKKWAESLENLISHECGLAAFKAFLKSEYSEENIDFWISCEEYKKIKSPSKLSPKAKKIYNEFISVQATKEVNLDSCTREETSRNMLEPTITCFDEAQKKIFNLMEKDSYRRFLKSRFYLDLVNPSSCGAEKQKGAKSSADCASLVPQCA
# Hits are given with their value; – = inactive; ? = inconclusive; · = no result given; [ ] = remark or other dose. Hits are enriched below; roughly 10% of the tested compounds scored in any of these assays. Unless noted, the call rests on the fitted dose curve; in most records, active means well fitted curve in the direction sought with a large enough effect; inconclusive means small, poorly fitted or top-dose-only effect, or another doubt; inactive means no such curve, though single readings can be large; an effect the other way counts as inactive or inconclusive.
SMILES,G9a inh-1,CtBP-E1A blk,Six1-Eya2 inh,JMJD2A Tudor,BAZ2B inh,HP1b binding inh,G9a inh-2,others
Cc1cc(NC(=O)CSc2nc(-c3cccnc3)ccc2C#N)no1,?,–,–,–[11.4 µM],–,–,·,
CCOC(=O)c1c(Oc2ccc(C(=O)OC)cc2)nnc(-c2ccccc2)c1-c1ccccc1,–,·,·,–,–,–,·,
c1ccc(-n2nnnc2SCc2cn3ccccc3n2)cc1,?,–,–,–,?,–,28,
CCOC(=O)C1CCN(C(=O)Cc2cccc3ccccc23)CC1,?,–,–,–,–,–,18,
CNc1ccc(C(=O)Oc2cc(O/N=[N+](\[O-])N(C)C)c([N+](=O)[O-])cc2[N+](=O)[O-])cc1,·,·,·,?,·,–,·,
Cc1ccc2[nH]c(=O)c(CNC(C)(C)C)cc2c1,?,–,–,–,–,–,·,
COc1cc2c(NC3CCN(C)CC3)nc(N3CCCN(C)CC3)nc2cc1OCCCCCN,·,·,·,·,·,·,·,RGS4 confirm=?
CC(C)c1ccc(Nc2c(-c3ccco3)nc3ccccn23)cc1,?,·,·,?,?,–,·,RGS4 confirm=?
O=c1c2ccccc2[nH]c(=S)n1CCc1ccccc1,–,–,–,–,–,–,·,
COc1ccc(N2CCOCC2)c(NC(=O)c2ccc(Br)o2)c1,?,–,–,–,?,–,·,
Cc1csc(NC(=O)CSc2nc3sc(C)c(C)c3c(=O)[nH]2)n1,?,–,–,–,?,?,0.89,
CCOc1ccc(NC(=O)c2c(NCc3cccnc3)sc3c2CCCC3)cc1,2.8µM,·,·,22µM,–,–,1.6,
O=C1CC(c2ccc(O)cc2)Oc2cc(O)cc(O)c21 (configuration not stated),–,–,–,–,–,–,·,
COc1ccccc1CNc1ccc(N2CCCCC2)cc1,?,?,?,31.6µM,12.6µM,31.6µM,1.12,
CCN(CC)CCOC(=O)c1ccc(NC(=O)c2cn(-c3ccccc3)nc2-c2cccs2)cc1,–,–,–,–,–,–,·,RGS4 confirm=21
Cc1oc2c(c1C(=O)Nc1ccc(OC(F)(F)F)cc1)C1=NCCN1C=N2,–,·,·,–,–,–,·,
CC(C)c1ccc(CNc2ccc(N3CCOCC3)cc2)cc1,?,-67,-72,40µM,13µM,11µM,10,
C=CCOc1c(Cl)cc(CNc2ccc(N(C)C)cc2)cc1OC,1.8µM,?,?,18µM,25µM,16µM,5.6,
COc1ccccc1CNC(=O)C(=O)Nc1nccs1,?,–,–,?,–,–,·,
CCCS(=O)(=O)c1ncc(Cl)c(C(=O)Nc2c(C(=O)c3ccccc3)oc3ccccc23)n1,–,·,·,–,–,–,·,
CCOC(=O)c1ccccc1NC(=O)N(Cc1ccc(C)cc1)Cc1cccn1-c1nnc(N2CCCC2=O)s1,0.794µM,·,·,–,–,–,?,
Cc1ccc(NC(=O)CSc2nc3ccc(NC(=O)c4ccco4)cc3s2)c(C)c1,–,·,·,–,–,–,·,
Cc1ccc(C(C)(C)C)cc1S(=O)(=O)N1CCC(C(=O)N2CCN(c3ccc(O)cc3)CC2)CC1,0.79µM,?,–,–,–,?,1.4,
CN(C)c1ccc(Nc2nc(-c3cccnc3)cs2)cc1,?,–,–,–,?,–,0.5,
CCn1c(CSc2nc3ccccc3s2)nnc1SCC(=O)c1ccc(O)c(O)c1,0.794µM,–,–,44.7µM,35.5µM,–,1.42,
SMILES,G9a inh-1,CtBP-E1A blk,Six1-Eya2 inh,JMJD2A Tudor,BAZ2B inh,HP1b binding inh,G9a inh-2,others
COc1ccc(N2CCN(Cc3nc(-c4ccc(Cl)cc4Cl)no3)CC2)cc1,2.2µM,?,?,25µM,35µM,?,4.5,
CN(C)c1ccc(NC(=O)Nc2ccc3snnc3c2)cc1,1.26µM,–,–,–,–,–,1.59,
COc1cccc(CNC(=O)CN(c2ccc(C(C)C)cc2)S(=O)(=O)c2c(C)n[nH]c2C)c1,–,·,·,–,·,–,·,
CC(C)n1cnc2cc(NCc3ccco3)ccc21,?,–,–,?,–,–,14,
O=C(CCc1nc2cccnc2n1-c1ccccc1)Nc1ccc(Cl)c(Cl)c1,?,·,·,–,?,–,·,
Cc1csc(NC(=O)c2cccnc2)n1,–,·,–,–,–,–,·,
CC(=O)c1ccc(S(=O)(=O)N2CCCC(N(C)CCc3ccccn3)C2)cc1 (configuration not stated),?,·,–,–,–,–,?,
CC1(C)CC(C)(O)N(Cc2ccccc2)C(=S)N1 (configuration not stated),–,–,–,–,–,–,·,
Cc1cccc(NC(c2ccc(C)s2)c2ccc3ccc(C)nc3c2O)n1 (configuration not stated),1.78µM,–,–,–,–,–,0.399,
CCN(CC)c1ccc(NC(=O)COC(=O)C2CCN(c3ccc(C(F)(F)F)cn3)CC2)cc1,1.58µM,–,?,15.8µM,?,?,2.83,
COc1cccc(NC(=O)[C@H](C)NC(=O)N2CCn3c2nc2ccccc23)c1,–,–,–,–,?,–,·,
COc1ccccc1-c1noc(-c2ccc(N(C)Cc3ccccc3)c([N+](=O)[O-])c2)n1,?,·,·,–,–,–,·,
Cc1ccc(-c2nnc3c4ccccc4c(-c4ccccc4)nn23)cc1,–,·,·,–,–,–,·,
COc1ccc(N2CCN(c3nc4ccccc4nc3NS(=O)(=O)c3ccccc3)CC2)cc1,?,–,–,50µM,50µM,?,7.9,
O=C(c1ccco1)N1CCN(C2CC(=O)N(c3ccccc3)C2=O)CC1 (configuration not stated),?,–,–,–,–,–,·,
CCOc1cccc(CN2CCN(c3cccc(C(F)(F)F)c3)CC2)c1O,–[12.7 µM],–,–,–,–,–,·,
CN(C)c1ccc(CNC(=O)c2cccc(NC(=O)N3CCSc4ncccc43)c2)cc1,2.8µM,·,·,?,?,–,18,
CC(OC(=O)c1cccc(S(=O)(=O)N2CCOCC2)c1)C(=O)NC1CCCCC1C (configuration not stated),?,–,–,–,–,–,35.5,
COc1ccc(Cl)cc1NC(=O)c1cc2ccc3ccc(C)[nH]c3c2n1,?,·,·,–,–,–,·,
CCOC(=O)CNC(=O)CSc1nnc(-c2ccccc2)n1Cc1ccco1,?,–,–,45µM,–,–,4.5,
